The values below come from PubChem BioAssay (NCI).

The nature of experiment [1]: NCI Yeast Anticancer Drug Screen. Data for the rad50 strain (AID 155).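 Further: 0% = growth of vehicle-only cultures of the same strain.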 The settings on record: S. cerevisiae rad50 strain growth inhibition; at 50.0 µM; stronger effect = higher value. In short, it runs like this:
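Vehicle-treated cultures provide the reference for the growth inhibition reported for compound-exposed, repair-deficient yeast.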

Experiment [2] is described as follows: NCI Yeast Anticancer Drug Screen. Data for the mec2-1 strain (AID 157). To be noted: S. cerevisiae mec2-1 strain, at 50.0 µM, stronger effect = higher value. In short, it runs like this: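 Using mec2-1 yeast: add compound, measure growth, express inhibition versus vehicle-treated cultures.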
Experiment [3] in a line: NCI Yeast Anticancer Drug Screen. Data for the sgs1 mgt1 strain (AID 161).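 Further: 0% = growth of cultures given vehicle only.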 The settings on record: S. cerevisiae sgs1 mgt1 strain, at 50.0 µM, stronger effect = higher value. In short, it runs like this: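 Yeast cells carrying a defined DNA-repair defect were exposed to test compounds. Growth inhibition was measured relative to vehicle-treated controls.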
Experiment [4] can be described thus: NCI Yeast Anticancer Drug Screen. Data for the cln2 rad14 strain (AID 165).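 Further: 0% = growth equal to vehicle treated cultures.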 The settings on record: S. cerevisiae cln2 rad14 strain, at 50.0 µM, stronger effect = higher value. In short, it runs like this: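 Yeast strain cln2 rad14, bearing defects in cell cycle control and DNA repair, serves as the test system; values reflect growth inhibition compared with vehicle.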

Experiment [5] is described as follows: NCI Yeast Anticancer Drug Screen. Data for the bub3 strain (AID 167). The settings on record: S. cerevisiae bub3 mutant strain, at 50.0 µM, stronger effect = higher value. The essentials:
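Mutant yeast screening strain plus compound; vehicle-treated cultures serve as the 0% inhibition reference.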

Experiment [6] can be described thus: NCI Yeast Anticancer Drug Screen. Data for the mlh1 rad18 strain (AID 175). The settings on record: S. cerevisiae mlh1 rad18 strain growth inhibition; at 50.0 µM; stronger effect = higher value. The essentials:
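Steps: expose repair-defective yeast to compound; measure growth; express inhibition against vehicle-treated controls.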

Where “and” joins values, the source holds several entries; their conditions need not be identical. Identical values can stand only once. About 79,000 compounds went through this panel and 15% of them were active in at least one assay; those are over-represented in the sample as a whole. Values without a mark were called inactive. Calls of active or inactive are those of the source. No stated cut-off is given here; in the data, active means growth inhibition above about 70%; inactive means the rest.

As to `O=C([O-])CN(CCN(CC(=O)[O-])CC(=O)O)CC(=O)O.[Fe+5].[Na+]`, the growth inhibition in experiment [1] was -12.6%; in experiment [2], -13.3%; in experiment [3], 0.35%; in experiment [4] it was -35.8%; in experiment [5] it was -2.85%; in experiment [6], -8.4%.

As for `N.N.N.N.N.O=C([O-])CCl.[Co+3].[O-][Cl+3]([O-])([O-])[O-]`, the growth inhibition was -21.4% in experiment [1]; -7.45% in experiment [2]; -33.5% in experiment [3]; -0.1% in experiment [4]; -16.6% in experiment [5]; -31.4% in experiment [6].

As to `CC(C)(O)C1=CC23CC(C)(C(=O)O)C4CCCCC4(C)C2CC1OO3` (centres undefined), the growth inhibition in experiment [1] was 21.4%; in experiment [2], -7.3%; in experiment [3], 32%; in experiment [4] it was 11.4%; in experiment [5], -10.3%; in experiment [6], 25.4%.

Regarding `c1ccc(N2CCNCC2)nc1`, the growth inhibition is -6.4% in experiment [1]; -4.3% in experiment [2]; 9.2% in experiment [3]; 6.9% in experiment [4]; 8.25% in experiment [5]; 0.15% in experiment [6].

With `CN(C)C(=O)Sc1c(Cl)cc(S(=O)(=O)F)cc1[N+](=O)[O-]`, the growth inhibition was 22.9% in experiment [1]; 19.1% in experiment [2]; 27.9% in experiment [3]; 29.9% in experiment [4]; 8.9% in experiment [5]; 20.6% in experiment [6].

As for `Cc1ccc(O)cc1`, the growth inhibition was -27.4% in experiment [1]; 24.1% in experiment [2]; -22% in experiment [3]; -31.2% in experiment [4]; 1.1% in experiment [5]; -30.1% in experiment [6].

With `CCCC1NCCOC1(O)c1ccccc1` (centres undefined), the growth inhibition was -11.2% in experiment [1]; -8.35% in experiment [2]; -1% in experiment [3]; -16.4% in experiment [4]; 3.35% in experiment [5]; -33.8% in experiment [6].

In the case of `O=C(O)C(=O)O.[Ti].[c-]1[c-][c-][cH-][c-]1.[c-]1[c-][c-][cH-][c-]1`, the growth inhibition in experiment [1] is 23.9%; in experiment [2] it was 14.9%; in experiment [3] it was 29.6%; in experiment [4], -54.7%; in experiment [5], 24%; in experiment [6], 29.7%.

On to `CCCC(Br)C(=O)OCC` (centres undefined), for which the growth inhibition was 13.6% in experiment [1]; 4.35% in experiment [2]; -8.1% in experiment [3]; 0.15% in experiment [4]; 0.25% in experiment [5]; 9.1% in experiment [6].

With `CC1(C)CN1C1=C(Br)C(=O)C(N2CC2(C)C)=C(Br)C1=O`, the growth inhibition is 18.8% in experiment [1]; 0.9% in experiment [2]; 7.75% in experiment [3]; 9.9% in experiment [4]; -0.65% in experiment [5]; 30.1% in experiment [6].

For the molecule `c1cnc[c]([Hg][c]2cccnc2)c1`, the growth inhibition is 40.1% in experiment [1]; 56.5% in experiment [2]; 37.2% in experiment [3]; 73.5% (active) in experiment [4]; 88.8% (active) in experiment [5]; 53.4% in experiment [6].

In the case of `COC1C=CC23c4cc5c(cc4COC2(O)CN(C)C3C1)OCO5` (centres undefined), the growth inhibition is -18.2% in experiment [1]; -26.2% in experiment [2]; -56.5% in experiment [3]; -4.5% in experiment [4]; -18.9% in experiment [5]; -28.6% in experiment [6].

As for `CCOc1ccc(P2(=S)SP(=S)(c3ccc(OCC)cc3)S2)cc1` (centres undefined), the growth inhibition in experiment [1] is -11.3%; in experiment [2], -20.9%; in experiment [3], -13.2%; in experiment [4] it was 20%; in experiment [5] it was 17.1%; in experiment [6] it was -13.8%.

As to `O=C(Nc1ccc([As](=O)(O)O)cc1)Nc1cccc(Cl)c1Cl`, the growth inhibition in experiment [1] is 37.9%; in experiment [2] it was 36.3%; in experiment [3], -8%; in experiment [4] it was 0.3%; in experiment [5] it was 44.1%; in experiment [6] it was 34.9%.

As to `O=[N+]([O-])c1ccc(CCBr)cc1`, the growth inhibition in experiment [1] was 28.8% and 30.2%; in experiment [2] it was 1.25% and 37.6%; in experiment [3], 13.4% and 34%; in experiment [4], 17.1% and 11.8%; in experiment [5] it was 36.3% and 3.2%; in experiment [6], 17.6% and -2.15%.

For `CC(=O)CC(C)=O.CC(=O)CC(C)=O.CC(=O)CC(C)=O.[Sm]`, the growth inhibition is 53% in experiment [1]; 13.8% in experiment [2]; 37.1% in experiment [3]; 31.9% in experiment [4]; 9.1% in experiment [5]; 33.8% in experiment [6].

As to `CC1OC(O[C@H]2C[C@@H](O)[C@]3(CO)[C@H]4[C@H](O)C[C@]5(C)[C@@H](C6=CC(=O)OC6)CC[C@]5(O)[C@@H]4CC[C@]3(O)C2)C(O)C(O)C1O` (some centres undefined), the growth inhibition was -6.7% in experiment [1]; 1.15% in experiment [2]; 5.05% in experiment [3]; 20.9% in experiment [4]; -1.2% in experiment [5]; -47.5% in experiment [6].

Regarding `Cc1cccc(NC(=O)CCl)c1`, the growth inhibition was 1.65% in experiment [1]; -23.4% in experiment [2]; 10.8% in experiment [3]; -4.6% in experiment [4]; 21.9% in experiment [5]; 19.8% in experiment [6].

On to `CCOC(=O)C1=C(C)N2CCCOC2(C)C(C(=O)OC)C1c1cccc([N+](=O)[O-])c1` (centres undefined), for which the growth inhibition in experiment [1] was 38%; in experiment [2], 10.8%; in experiment [3] it was -6.5%; in experiment [4], 18.5%; in experiment [5], -34.6%; in experiment [6], 27.8%.
